Results from PubChem BioAssay (NCATS).
Results filed as inconclusive are left out. Activity calls are given as the source filed them. Calls follow the shape of the dose curve; as a rule, active = well fitted curve in the direction sought with a large enough effect; inconclusive = small, poorly fitted or top-dose-only effect, or another doubt; inactive = no such curve, though single readings can be large; an effect the other way counts as inactive or inconclusive.

Columns and labels:
KB-3-1 = experiment: Cytotoxic Profiling of Annotated Libraries Using Quantitative High-Throughput Screening (AID 1296008); conditions: Five cell lines viability, CellTiter-Glo ATP luminescence, 48-72 h; max response: stronger effect = lower value; also: nearly all actives have a fitted effect of over 60% in size; as to max response: % is scaled to controls: 0 for no effect and ±100 for the full control effect
Outline: (§1)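 Cells exposed to compounds for 48 or 72 hr at 37 degrees Celsius. Viability read as ATP-coupled luminescence with CellTiter-Glo after 10 min at room temperature.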

NIH3T3 [1] = experiment: as above; conditions: Five cell lines viability, CellTiter-Glo ATP luminescence, 48-72 h; max response: stronger effect = lower value
Outline: as §1

HACAT = experiment: qHTS assay to identify novel small-molecules to repurpose for Merkel cell carcinoma treatment (AID 1296009); conditions: MCC and control cell lines, CellTiter-Glo viability, 72 h; at 44.8 µM (top of the series) unless noted; also: nearly all actives have a fitted effect of over 60% in size
Outline: (§2)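 CellTiter-Glo luminescence after 72 hr compound exposure at 37 degree celsius gave cell viability. Libraries NPC and MIPE were run as 8- and 11-point dose responses; RLUs normalized to DMSO (negative) and no-cell (cytotoxicity) controls.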

HEK293T [2] = experiment: as above; conditions: MCC and control cell lines, CellTiter-Glo viability, 72 h; series mostly up to 44.8 µM
Outline: as §2

NIH3T3 [3] = experiment: as above; conditions: MCC and control cell lines, CellTiter-Glo viability, 72 h; at 44.8 µM (top of the series) unless noted
Outline: as §2

C33A = experiment: Primary qHTS to identify gynecologic anti-cancer compounds using libraries of approved drugs and bioactive compounds (AID 1345084); conditions: Gynecologic cancer cell panel viability, ATPlite luminescence, 48 h; series mostly up to 57.5 µM; also: % is scaled to controls: 0 for no effect and ±100 for the full control effect; nearly all actives have a fitted effect of over 55% in size
Outline: (§3)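 Cytotoxicity screen measuring ATP content by luciferase luminescence. Each compound is applied at five concentrations for 48 h at 37 C with 5% CO2.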

CAOV3 = experiment: as above; conditions: Gynecologic cancer cell panel viability, ATPlite luminescence, 48 h; series mostly up to 57.5 µM
Outline: as §3

CASKI = experiment: as above; conditions: Gynecologic cancer cell panel viability, ATPlite luminescence, 48 h; series mostly up to 57.5 µM
Outline: as §3

Es-2 = experiment: as above; conditions: Gynecologic cancer cell panel viability, ATPlite luminescence, 48 h; series mostly up to 57.5 µM
Outline: as §3

HeLa = experiment: as above; conditions: Gynecologic cancer cell panel viability, ATPlite luminescence, 48 h; series mostly up to 57.5 µM
Outline: as §3

Hek293T [4] = experiment: as above; conditions: Gynecologic cancer cell panel viability, ATPlite luminescence, 48 h, control line for the selectivity index; series mostly up to 57.5 µM
Outline: as §3

JEG-3 = experiment: as above; conditions: Gynecologic cancer cell panel viability, ATPlite luminescence, 48 h; series mostly up to 57.5 µM
Outline: as §3

OV90 = experiment: as above; conditions: Gynecologic cancer cell panel viability, ATPlite luminescence, 48 h; series mostly up to 57.5 µM
Outline: as §3

PA-1 = experiment: as above; conditions: Gynecologic cancer cell panel viability, ATPlite luminescence, 48 h; series mostly up to 57.5 µM
Outline: as §3

C[C@@H]1O[C@@H](O[C@H]2[C@H](OC(C#N)c3ccc(O)cc3)O[C@H](CO)[C@@H](O)[C@@H]2O)[C@H](O)[C@H](O)[C@H]1O (some centres not stated)
inactive: outcome (KB-3-1) | outcome (NIH3T3 [1]) | outcome (HACAT) inactive [at 17.4 µM] | Potency (HEK293T [2]) | outcome (NIH3T3 [3]) inactive [at 17.4 µM] | Potency (C33A) | Potency (CAOV3) | Potency (CASKI) | Potency (Es-2) | Potency (HeLa) | Potency (Hek293T [4]) | Potency (JEG-3) | Potency (OV90) | Potency (PA-1)

c1ccc(C(OC2CCN(CCCc3nn[nH]n3)CC2)c2ccccc2)cc1
inactive: max response (KB-3-1) -3.18% | outcome (NIH3T3 [1]) | outcome (HACAT) | Potency (HEK293T [2]) | outcome (NIH3T3 [3]) | Potency (C33A) | Potency (CAOV3) | Potency (CASKI) | Potency (Es-2) | Potency (HeLa) | Potency (Hek293T [4]) | Potency (JEG-3) | Potency (OV90) | Potency (PA-1)

Cc1[nH]cnc1C1CCN(c2nc3cccc4c3n2CCC4=O)CC1
inactive: max response (KB-3-1) 2.43% | outcome (NIH3T3 [1]) | outcome (HACAT) | Potency (HEK293T [2]) | outcome (NIH3T3 [3]) | Potency (C33A) | Potency (CAOV3) | Potency (CASKI) | Potency (Es-2) | Potency (HeLa) | Potency (Hek293T [4]) | Potency (JEG-3) | Potency (OV90) | Potency (PA-1)

C=CC(C)(O)CC/C=C(/C)C(=O)OC1C(OC2OCC(OC3OC(CO)C(O)C(O)C3O)C(OC3OCC(O)C(OC4OC(C)C(O)C(O)C4O)C3O)C2O)COC(OC(=O)C23CCC(C)(C)CC2C2=CCC4C5(C)CCC(OC6OC(CO)C(OC7OC(CO)C(O)C(OC8OCC(O)C(O)C8O)C7O)C(O)C6O)C(C)(C)C5CCC4(C)C2(C)CC3O)C1O (configuration not stated)
inactive: max response (KB-3-1) -5.7% | outcome (NIH3T3 [1]) | outcome (HACAT) inactive [at 4.96 µM] | outcome (HEK293T [2]) inactive [at 4.96 µM] | outcome (NIH3T3 [3]) inactive [at 4.96 µM] | activity change, negative = cytotoxicity (C33A) 1.13% [at 6.55 µM] | activity change, negative = cytotoxicity (CAOV3) 6.96% [at 6.55 µM] | activity change, negative = cytotoxicity (CASKI) 8.91% [at 6.55 µM] | activity change, negative = cytotoxicity (Es-2) -0.338% [at 6.55 µM] | activity change, negative = cytotoxicity (HeLa) 1.37% [at 6.55 µM] | activity change, negative = cytotoxicity (Hek293T [4]) -23.4% [at 6.55 µM] | activity change, negative = cytotoxicity (JEG-3) -0.642% [at 6.55 µM] | activity change, negative = cytotoxicity (OV90) -1.5% [at 6.55 µM] | activity change, negative = cytotoxicity (PA-1) 6.35% [at 6.55 µM]

CCS(=O)(=O)N1CCC([C@@H](C)n2c(C)c(C(=O)NCc3c(OC)cc(C)[nH]c3=O)c3ccccc32)CC1
inactive: max response (KB-3-1) 9.76% | outcome (NIH3T3 [1]) | outcome (HACAT) | Potency (HEK293T [2]) | outcome (NIH3T3 [3]) | Potency (C33A) | Potency (CAOV3) | Potency (CASKI) | Potency (Es-2) | Potency (HeLa) | Potency (Hek293T [4]) | Potency (JEG-3) | Potency (OV90) | Potency (PA-1)

CC(O)C(O)/C=C/C=C/C(=O)O[C@@H]1C=C2COC(=O)[C@]2(O)[C@@]2(C)CCCC(C)(C)C12 (some centres not stated)
inactive: max response (KB-3-1) 8.55% | outcome (NIH3T3 [1]) | outcome (HACAT) inactive [at 17.4 µM] | Potency (HEK293T [2]) | outcome (NIH3T3 [3]) inactive [at 17.4 µM] | Potency (C33A) | Potency (CAOV3) | Potency (CASKI) | Potency (Es-2) | Potency (HeLa) | Potency (Hek293T [4]) | Potency (JEG-3) | Potency (OV90) | Potency (PA-1)

CC1OC(OC2C(O)C(C(=O)O)OC(OC3CCC4(C)C(CCC5(C)C4C=CC4=C6CC(C)(C)CC(O)C6(C)CCC45C)C3(C)C)C2OC2OCC(O)C(O)C2O)C(O)C(O)C1O (configuration not stated)
inactive: max response (KB-3-1) 1.62% | outcome (NIH3T3 [1]) | outcome (HACAT) inactive [at 9.27 µM] | outcome (HEK293T [2]) inactive [at 9.27 µM] | outcome (NIH3T3 [3]) inactive [at 9.27 µM] | activity change, negative = cytotoxicity (C33A) 25.5% [at 11.6 µM] | activity change, negative = cytotoxicity (CAOV3) 25.6% [at 11.6 µM] | activity change, negative = cytotoxicity (CASKI) 17.4% [at 11.6 µM] | activity change, negative = cytotoxicity (Es-2) -1.97% [at 11.6 µM] | activity change, negative = cytotoxicity (HeLa) -2.13% [at 11.6 µM] | activity change, negative = cytotoxicity (Hek293T [4]) -1.86% [at 11.6 µM] | activity change, negative = cytotoxicity (JEG-3) 0.12% [at 11.6 µM] | activity change, negative = cytotoxicity (OV90) 1.31% [at 11.6 µM] | activity change, negative = cytotoxicity (PA-1) 8.55% [at 11.6 µM]

CC(=O)NC(CCC(=O)O)C(=O)NCCc1ccc(O)cc1 (configuration not stated)
inactive: outcome (KB-3-1) | outcome (NIH3T3 [1]) | outcome (HACAT) | Potency (HEK293T [2]) | outcome (NIH3T3 [3]) | Potency (C33A) | Potency (CAOV3) | Potency (CASKI) | Potency (Es-2) | Potency (HeLa) | Potency (Hek293T [4]) | Potency (JEG-3) | Potency (OV90) | Potency (PA-1)

COc1ccc(C(O[C@@H]2O[C@H](CO)[C@@H](O)[C@H](O)[C@H]2O)C(CO)Oc2ccc(/C=C/CO)cc2OC)cc1O (some centres not stated)
inactive: outcome (KB-3-1) | outcome (NIH3T3 [1]) | outcome (HACAT) inactive [at 17.4 µM] | Potency (HEK293T [2]) | outcome (NIH3T3 [3]) inactive [at 17.4 µM] | Potency (C33A) | Potency (CAOV3) | Potency (CASKI) | Potency (Es-2) | Potency (HeLa) | Potency (Hek293T [4]) | Potency (JEG-3) | Potency (OV90) | Potency (PA-1)

CCCC(N[C@@H](C)C(=O)N1[C@H](C(=O)O)C[C@@H]2CCCC[C@@H]21)C(=O)OCC (some centres not stated)
inactive: outcome (KB-3-1) | outcome (NIH3T3 [1]) | outcome (HACAT) | Potency (HEK293T [2]) | outcome (NIH3T3 [3]) | Potency (C33A) | Potency (CAOV3) | Potency (CASKI) | Potency (Es-2) | Potency (HeLa) | Potency (Hek293T [4]) | Potency (JEG-3) | Potency (OV90) | Potency (PA-1)

FC(F)(F)c1cc(C(F)(F)F)c2ccc3nc(-c4nnco4)cn3c2n1
inactive: max response (KB-3-1) -10% | outcome (NIH3T3 [1]) | outcome (HACAT) | Potency (HEK293T [2]) | outcome (NIH3T3 [3]) | Potency (C33A) | Potency (CAOV3) | Potency (CASKI) | Potency (Es-2) | Potency (HeLa) | Potency (Hek293T [4]) | Potency (JEG-3) | Potency (OV90) | Potency (PA-1)

CC1=CC2(O)/C=C/C(C)(O)CC(O)/C=C/C(=O)OC23C(=O)NC(CC(C)C)C3C1C (configuration not stated)
inactive: max response (KB-3-1) -3.67% | outcome (NIH3T3 [1]) | outcome (HACAT) inactive [at 17.4 µM] | Potency (HEK293T [2]) | outcome (NIH3T3 [3]) inactive [at 17.4 µM] | Potency (C33A) | Potency (CAOV3) | Potency (CASKI) | Potency (Es-2) | Potency (HeLa) | Potency (Hek293T [4]) | Potency (JEG-3) | Potency (OV90) | Potency (PA-1)

O=C(O[C@H]1[C@@H]2C=CO[C@@H](O[C@@H]3O[C@H](CO)[C@@H](O)[C@H](O)[C@H]3O)[C@@H]2[C@@]2(CO)O[C@@H]12)c1ccc(O)c(O)c1
inactive: max response (KB-3-1) 4.32% | outcome (NIH3T3 [1]) | outcome (HACAT) inactive [at 17.4 µM] | Potency (HEK293T [2]) | outcome (NIH3T3 [3]) inactive [at 17.4 µM] | Potency (C33A) | Potency (CAOV3) | Potency (CASKI) | Potency (Es-2) | Potency (HeLa) | Potency (Hek293T [4]) | Potency (JEG-3) | Potency (OV90) | Potency (PA-1)
